# From PubChem BioAssay AID1159580 (chemical genetic matrix, 2015)
# Out of some 5,500 compounds screened, about 2,000 (36%) were called active. Not shown: some 18% with an inconclusive outcome. Some of the results follow. Unmarked numbers belong to inactive results. Cut-off read from the data, not from the text of the source: active = normalized growth mostly below about 0.91 (no sharp cut-off); inconclusive = no clear call, values can overlap the other calls; inactive = mostly above about 0.92.
# Assay: chemical genetic growth profiling, strain panel (AID 1159580);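 note: tested at 20 µM; growth read once vehicle control cultures reached saturation at 30 °C; 1 = growth at the plate median or of vehicle wells; lower values mean less growth of the strain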
# Conditions: S. cerevisiae deletion strains, growth OD
compound,measurement,setting,value
Cc1cn[nH]c1,normalized growth,"locus YAL021C, strain ccr4, active compounds read low",1.05
same,normalized growth,"locus YAL026C, strain drs2, active compounds read low",1.02
same,normalized growth,"locus YAL030W, strain snc1, active compounds read low",1.03
same,normalized growth,"locus YAL040C, strain CLN3, active compounds read low",0.992
same,normalized growth,"locus YBL061C, strain skt5, active compounds read low",1.02
same,normalized growth,"locus YBR009C, strain hhf1, active compounds read low",1.02
same,normalized growth,"locus YBR023C, strain chs3, active compounds read low",1.03
same,normalized growth,"locus YBR171W, strain sec66, active compounds read low",1.04
same,normalized growth,"locus YBR231C, strain swc5, active compounds read low",1.04
same,normalized growth,"locus YBR279W, strain paf1, active compounds read low",1.02
same,normalized growth,"locus YCL011C, strain gbp2, active compounds read low",1.02
same,normalized growth,"locus YCL016C, strain dcc1, active compounds read low",1.02
same,normalized growth,"locus YCL061C, strain MRC1 (second series), active compounds read low",0.99
same,normalized growth,"locus YCL069W, strain vba3, active compounds read low",1.03
same,normalized growth,"locus YCR088W, strain abp1, active compounds read low",1.01
same,normalized growth,"locus YDL005C, strain med2, active compounds read low",1.03
same,normalized growth,"locus YDL040C, strain nat1, active compounds read low",1.01
same,normalized growth,"locus YDR001C, strain nth1, active compounds read low",1.01
same,normalized growth,"locus YDR069C, strain doa4, active compounds read low",1.06
same,normalized growth,"locus YDR137W, strain rgp1, active compounds read low",1.01
same,normalized growth,"locus YDR150W, strain NUM1, active compounds read low",0.986
same,normalized growth,"locus YDR159W, strain sac3, active compounds read low",0.99
same,normalized growth,"locus YDR195W, strain ref2",1.16 [resistant] (active)
same,normalized growth,"locus YDR297W, strain sur2, active compounds read low",1.02
same,normalized growth,"locus YDR334W, strain swr1, active compounds read low",1.03
same,normalized growth,"locus YDR335W, strain msn5, active compounds read low",1.02
same,normalized growth,"locus YDR363W, strain ESC2, active compounds read low",1.02
same,normalized growth,"locus YDR392W, strain spt3, active compounds read low",1.1
same,normalized growth,"locus YEL003W, strain gim4, active compounds read low",1.02
same,normalized growth,"locus YEL037C, strain rad23, active compounds read low",1.01
same,normalized growth,"locus YEL061C, strain CIN8 (second series), active compounds read low",1.01
same,normalized growth,"locus YER002W, strain NOP16, active compounds read low",1.01
same,normalized growth,"locus YER015W, strain faa2, active compounds read low",1.02
same,normalized growth,"locus YER016W, strain bim1, active compounds read low",1.01
same,normalized growth,"locus YER111C, strain swi4, active compounds read low",1.02
same,normalized growth,"locus YER155C, strain BEM2 (second series), active compounds read low",1.13
same,normalized growth,"locus YFR010W, strain ubp6, active compounds read low",1.05
same,normalized growth,"locus YGL167C, strain pmr1, active compounds read low",1.02
same,normalized growth,"locus YGL173C, strain kem1, active compounds read low",1.01
same,normalized growth,"locus YGL227W, strain vid30, active compounds read low",1.01
same,normalized growth,"locus YGL240W, strain doc1, active compounds read low",1.05
same,normalized growth,"locus YGL253W, strain hxk2, active compounds read low",1.01
same,normalized growth,"locus YGR078C, strain PAC10, active compounds read low",0.984
same,normalized growth,"locus YHR013C, strain ard1, active compounds read low",1.1
same,normalized growth,"locus YHR027C, strain rpn1, active compounds read low",1.03
same,normalized growth,"locus YHR030C, strain SLT2, active compounds read low",0.971
same,normalized growth,"locus YHR079C, strain IRE1, active compounds read low",0.962
same,normalized growth,"locus YHR142W, strain chs7, active compounds read low",1.06
same,normalized growth,"locus YJL092W, strain hpr5, active compounds read low",1.02
same,normalized growth,"locus YJL095W, strain BCK1 (second series), active compounds read low",1.02
same,normalized growth,"locus YJL095W, strain BCK1, active compounds read low",1.03
same,normalized growth,"locus YJL115W, strain asf1, active compounds read low",1.01
same,normalized growth,"locus YJL129C, strain trk1, active compounds read low",1.06
same,normalized growth,"locus YJL154C, strain vps35, active compounds read low",1.02
same,normalized growth,"locus YJL164C, strain tpk1, active compounds read low",1.03
same,normalized growth,"locus YJL166W, strain qcr8, active compounds read low",1.03
same,normalized growth,"locus YJR066W, strain TOR1, active compounds read low",0.924
same,normalized growth,"locus YJR075W, strain HOC1, active compounds read low",1.02
same,normalized growth,"locus YKL160W, strain elf1, active compounds read low",1.01
same,normalized growth,"locus YKR026C, strain gcn3, active compounds read low",1.01
same,normalized growth,"locus YKR091W, strain srl3, active compounds read low",1.02
same,normalized growth,"locus YLL001W, strain dnm1, active compounds read low",1.02
same,normalized growth,"locus YLL026W, active compounds read low",1.02
same,normalized growth,"locus YLL041C, strain sdh2, active compounds read low",1.02
same,normalized growth,"locus YLR027C, strain aat2, active compounds read low",1.01
same,normalized growth,"locus YLR113W, strain HOG1, active compounds read low",1.02
same,normalized growth,"locus YLR221C, strain rsa3, active compounds read low",1.02
same,normalized growth,"locus YLR258W, strain gsy2, active compounds read low",1.03
same,normalized growth,"locus YLR262C, strain YPT6 (second series), active compounds read low",1.02
same,normalized growth,"locus YLR320W, strain mms22, active compounds read low",1.08
same,normalized growth,"locus YLR342W, strain FKS1, active compounds read low",1.03
same,normalized growth,"locus YLR357W, strain rsc2, active compounds read low",1.09
same,normalized growth,"locus YLR370C, strain arc18, active compounds read low",1.03
same,normalized growth,"locus YLR384C, strain iki3, active compounds read low",1.01
same,normalized growth,"locus YML120C, strain ndi1, active compounds read low",1.01
same,normalized growth,"locus YMR058W, strain fet3, active compounds read low",1.03
same,normalized growth,"locus YMR125W, strain sto1, active compounds read low",1.03
same,normalized growth,"locus YMR129W, active compounds read low",1.01
same,normalized growth,"locus YMR205C, strain PFK2, active compounds read low",1.08
same,normalized growth,"locus YMR231W, strain pep5, active compounds read low",1.02
same,normalized growth,"locus YMR307W, strain GAS1, active compounds read low",1
same,normalized growth,"locus YNL071W, strain lat1, active compounds read low",1.06
same,normalized growth,"locus YNL153C, strain GIM3, active compounds read low",1.02
same,normalized growth,"locus YNL175C, strain NOP13, active compounds read low",0.994
same,normalized growth,"locus YNL183C, strain NPR1, active compounds read low",0.934
same,normalized growth,"locus YNL197C, strain WHI3, active compounds read low",0.996
same,normalized growth,"locus YNL209W, strain ssb2, active compounds read low",1.02
same,normalized growth,"locus YNL224C, strain SQS1, active compounds read low",1.02
same,normalized growth,"locus YNL248C, strain rpa49, active compounds read low",1.02
same,normalized growth,"locus YNL322C, strain KRE1 (second series), active compounds read low",1.02
same,normalized growth,"locus YNL322C, strain KRE1, active compounds read low",0.974
same,normalized growth,"locus YNR049C, strain mso1, active compounds read low",1.01
same,normalized growth,"locus YOR001W, strain rrp6, active compounds read low",1.03
same,normalized growth,"locus YOR070C, strain gyp1, active compounds read low",1.02
same,normalized growth,"locus YOR080W, strain dia2, active compounds read low",1.04
same,normalized growth,"locus YOR083W, strain WHI5 (second series), active compounds read low",1.01
same,normalized growth,"locus YOR083W, strain WHI5, active compounds read low",1.02
same,normalized growth,"locus YOR106W, strain vam3, active compounds read low",1.03
same,normalized growth,"locus YOR231W, strain MKK1, active compounds read low",0.985
same,normalized growth,"locus YOR265W, strain rbl2, active compounds read low",1.02
same,normalized growth,"locus YOR270C, strain vph1, active compounds read low",1.08
same,normalized growth,"locus YOR290C, strain snf2, active compounds read low",1.03
same,normalized growth,"locus YPL051W, strain arl3, active compounds read low",1.02
same,normalized growth,"locus YPL055C, strain LGE1, active compounds read low",1.02
same,normalized growth,"locus YPL078C, strain atp4, active compounds read low",1.04
same,normalized growth,"locus YPL106C, strain sse1, active compounds read low",1.1
same,normalized growth,"locus YPL240C, strain hsp82, active compounds read low",1.01
same,normalized growth,"locus YPL241C, strain CIN2, active compounds read low",0.981
same,normalized growth,"locus YPL256C, strain CLN2, active compounds read low",0.938
